Test results: PubChem BioAssay (EPA / NIEHS)
Results filed as inconclusive are left out. Activity calls are given as the source filed them. Rule for the calls: active = hit-call score of the fitted dose curve at least 0.9, where 1 is the maximum; inconclusive = response in the unintended direction; inactive = score below 0.9.

These compounds were tested on alkyl and aryl transferase (GSTA2), GSTA2 (gene 2939) (assay: CLD_GSTA2_24hr: CellzDirect (CLD) Gene Expression Assay for alkyl and aryl transferase (GSTA2) at 24 hours (AID 2283693)).
Method: CLD_24hr is a cell-based, multiplexed-readout assay that uses hepatocyte, a human liver primary cell, with measurements taken at 24 hours after chemical dosing in a 96-well plate.CLD_GSTA2_24hr is one of 16 assay component(s) measured or calculated from the CLD_24hr assay. It is designed to make measurements of mRNA induction, a form of inducible reporter, as detected with chemiluminescence signals by Quantitative Nuclease Protection Assay (qNPA) technology.Data from the assay component CLD_GSTA2_24hr was analyzed at the endpoint, CLD_GSTA2_24hr, in the positive analysis fitting direction relative to DMSO as the negative control and baseline of activity. Using a type of inducible reporter, gain-of-signal activity can be used to understand changes in the reporter gene as they relate to the gene GSTA2. Furthermore, this assay endpoint can be referred to as a primary readout. To generalize the intended target to other relatable targets, this assay endpoint is annotated to the transferase intended target family, where subfamily is alkyl and aryl transferase.
Human hepatocyte cultures were treated daily for two consecutive days with fresh dosing solutions containing appropriate concentrations of the 320 ToxCast chemicals (chemical identities were blinded to CellzDirect and other ToxCast collaborators), vehicle control (0.2% DMSO), and positive control inducers as summarized in Table 1. Due to the large number of treatment groups and chemicals examined, the ToxCast chemicals were divided into two groups (spanning two independent cultures of hepatocytes from separate donor preparations (Hu778: ToxCast plates 1 and 2; Hu776: ToxCast plates 3 and 4). Each preparation of human hepatocyte cultures was treated with respective vehicle control, medium only control, set of six positive controls/reference chemicals for the five hepatic receptor pathways, and a subset of eight of the ToxCast chemicals (indoxacarb, pyrithiobac-sodium, norflurazon, cyhalofop-butyl, methomyl, thiram, acetochlor, and propiconazole). These replicate data, coupled with internal replicates designed within the blinded ToxCast chemical library, provided additional data to evaluate interindividual differences between hepatocyte preparations and their potential impact on chemical profiles.Cell morphology and integrity were evaluated using phase-contrast microscopy as an indicator of hepatocyte cell health (Tyson & Green, 1987). Cultures for each treatment group (i.e., media, vehicle [0.2% DMSO], positive control inducers [multiple concentrations], and the ToxCast chemicals [multiple concentrations]) were observed and cell morphology was assessed relative to vehicle control cultures at each harvest time point (0, 6, 24, or 48 h). […] Images were evaluated at the conclusion of the study to assess changes in cell integrity and account for the effects of chemical exposure on uncharacteristic changes in concentration-dependent gene expression profiles. The results from these determinations of apparent cytotoxicity were annotated (yes/no) alongside the corresponding qNPA data for reference.At the conclusion of each treatment period, hepatocyte cultures (96-well) were washed with 1 volume of HBSS, lysed by addition of 25 ul ArrayPlate lysis buffer (HTG, Tucson, AZ), and 70 ul/well of Denaturation Oil, denatured by incubation at 95C for 10 min, and frozen at approximately -70C until analysis by nuclease protection assay (qNPA) (Roberts et al., 2007). For qNPA analysis, cell lysates were thawed at 50C for approximately 30 min, qNPA probes were added, and samples were incubated at 95C for 10 min to begin the detection process by denaturing the target RNA, dissociating the duplexes and secondary structure hybridization. At the conclusion of the hybridization period, S1 nuclease reagent was added to each sample to digest all nonprotected nucleotides at 50C for 60-90 min. […]

Row | Compound | outcome
1 | CS(=O)(=O)c1ccc(C(=O)C2C(=O)CCCC2=O)c([N+](=O)[O-])c1 | inactive
2 | Cc1c(COC(=O)[C@@H]2[C@H](/C=C(\Cl)C(F)(F)F)C2(C)C)cccc1-c1ccccc1 | inactive
3 | CCOP(=S)(OCC)Oc1nc(Cl)n(C(C)C)n1 | inactive
4 | CN=C=S | inactive
5 | Cc1cnc(C2=NC(C)(C(C)C)C(=O)N2)c(C(=O)O)c1 (stereo not given) | inactive
6 | C=C(C)CN(CC)c1c([N+](=O)[O-])cc(C(F)(F)F)cc1[N+](=O)[O-] | inactive
7 | COCc1cnc(C2=NC(C)(C(C)C)C(=O)N2)c(C(=O)O)c1 (stereo not given) | inactive
8 | COP(=O)(OC)O/C(C)=C/C(=O)N(C)C | inactive
9 | COP(=S)(OC)Oc1ccc([N+](=O)[O-])c(C)c1 | inactive
10 | CCOc1nc(C(Cl)(Cl)Cl)ns1 | inactive
11 | COc1ccc(-c2ccccc2)cc1NNC(=O)OC(C)C | inactive
12 | CC1(C)CON(Cc2ccccc2Cl)C1=O | inactive
13 | CCSC(=O)N1CCCCCC1 | inactive
14 | COC(=O)NS(=O)(=O)c1ccc(N)cc1 | inactive
15 | COP(=S)(OC)SCn1nnc2ccccc2c1=O | inactive
16 | CCCN(CC)CC1COC2(CCC(C(C)(C)C)CC2)O1 (stereo not given) | inactive
17 | O=c1n(Cl)c(=O)n(Cl)c(=O)n1Cl | inactive
18 | CC(C)=CC1C(C(=O)OCc2coc(Cc3ccccc3)c2)C1(C)C (stereo not given) | inactive
19 | COCC(C)N(C(=O)CCl)c1c(C)csc1C (stereo not given) | inactive
20 | CC(C)N1C(=O)c2ccccc2NS1(=O)=O | inactive

Row | Compound | outcome
21 | CSC(=O)c1c(C(F)F)nc(C(F)(F)F)c(C(=O)SC)c1CC(C)C | inactive
22 | COCC(=O)N(c1c(C)cccc1C)C(C)C(=O)OC (stereo not given) | inactive
23 | CC(C)C1(C)N=C(c2ncccc2C(=O)O)NC1=O (stereo not given) | inactive
24 | CCCCOCN(C(=O)CCl)c1c(CC)cccc1CC | inactive
25 | CNC(=O)N(C)c1nnc(C(C)(C)C)s1 | inactive
26 | N#Cc1c(Cl)cccc1Cl | inactive
27 | CS(=O)(=O)c1cc(C(F)(F)F)ccc1C(=O)c1cnoc1C1CC1 | inactive
28 | CO/N=C(/C1=NOCCO1)c1ccccc1Oc1ncnc(Oc2ccccc2Cl)c1F | inactive
29 | N#CN=C1SCCN1Cc1ccc(Cl)nc1 | inactive
30 | Clc1nc(Cl)nc(Nc2ccccc2Cl)n1 | inactive
31 | Clc1cccc(C(Cl)(Cl)Cl)n1 | inactive
32 | COC(=O)N(C(=O)N1CO[C@@]2(C(=O)OC)Cc3cc(Cl)ccc3C2=N1)c1ccc(OC(F)(F)F)cc1 | inactive
33 | CNC(=O)Oc1cccc2ccccc12 | inactive
34 | COc1cc(Cl)c(OC)cc1Cl | inactive
35 | CC1(C)C(C(=O)OC(C#N)c2cccc(Oc3ccccc3)c2)C1(C)C (stereo not given) | inactive
36 | CCOP(=O)(OCC)Oc1nc(Cl)c(Cl)cc1Cl | inactive
37 | Cn1c(-c2ccccc2)cc(-c2ccccc2)[n+]1C | inactive
38 | O=P(O)(O)CCCl | inactive
39 | CC1(C)C(C=C(Cl)Cl)C1C(=O)OC(C#N)c1cccc(Oc2ccccc2)c1 (stereo not given) | inactive
40 | CCCCC(C#N)(Cn1cncn1)c1ccc(Cl)cc1 (stereo not given) | inactive
